PubChem BioAssay AID1456 (Vanderbilt High Throughput Screening Facility, 2008)
In all, about 190,000 compounds went through this assay and about 4,100 (2.2%) were called active. This excerpt belongs to a sample that is enriched for actives. A number with no mark means an inactive call.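 Rule for the calls: active = thallium flux slope and its plate-corrected score both differing from the plate sample mean at a set confidence after two filtering rounds, in either direction; inactive = the rest.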

Target: Solute carrier family 12 member 5 (Homo sapiens) (UniProt Q9H2X9)
Test: modulation of human KCC2 ion transport – cell-based, HEK293 KCC2, FluoZin-2 fluorescence, MLSMR, primary screen (AID 1456);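 for B-score of Tl+ flux slope (higher = more flux/activation; lower = inhibition): slope of fluorescence scaled to starting intensity during 10 to 20 s after thallium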
Conditions: KCC2 cells, thallium flux FluoZin-2 fluorescence; at 10 µM

Solute carrier family 12 member 5 (Homo sapiens), sequence (Q9H2X9 whole entry, looked up): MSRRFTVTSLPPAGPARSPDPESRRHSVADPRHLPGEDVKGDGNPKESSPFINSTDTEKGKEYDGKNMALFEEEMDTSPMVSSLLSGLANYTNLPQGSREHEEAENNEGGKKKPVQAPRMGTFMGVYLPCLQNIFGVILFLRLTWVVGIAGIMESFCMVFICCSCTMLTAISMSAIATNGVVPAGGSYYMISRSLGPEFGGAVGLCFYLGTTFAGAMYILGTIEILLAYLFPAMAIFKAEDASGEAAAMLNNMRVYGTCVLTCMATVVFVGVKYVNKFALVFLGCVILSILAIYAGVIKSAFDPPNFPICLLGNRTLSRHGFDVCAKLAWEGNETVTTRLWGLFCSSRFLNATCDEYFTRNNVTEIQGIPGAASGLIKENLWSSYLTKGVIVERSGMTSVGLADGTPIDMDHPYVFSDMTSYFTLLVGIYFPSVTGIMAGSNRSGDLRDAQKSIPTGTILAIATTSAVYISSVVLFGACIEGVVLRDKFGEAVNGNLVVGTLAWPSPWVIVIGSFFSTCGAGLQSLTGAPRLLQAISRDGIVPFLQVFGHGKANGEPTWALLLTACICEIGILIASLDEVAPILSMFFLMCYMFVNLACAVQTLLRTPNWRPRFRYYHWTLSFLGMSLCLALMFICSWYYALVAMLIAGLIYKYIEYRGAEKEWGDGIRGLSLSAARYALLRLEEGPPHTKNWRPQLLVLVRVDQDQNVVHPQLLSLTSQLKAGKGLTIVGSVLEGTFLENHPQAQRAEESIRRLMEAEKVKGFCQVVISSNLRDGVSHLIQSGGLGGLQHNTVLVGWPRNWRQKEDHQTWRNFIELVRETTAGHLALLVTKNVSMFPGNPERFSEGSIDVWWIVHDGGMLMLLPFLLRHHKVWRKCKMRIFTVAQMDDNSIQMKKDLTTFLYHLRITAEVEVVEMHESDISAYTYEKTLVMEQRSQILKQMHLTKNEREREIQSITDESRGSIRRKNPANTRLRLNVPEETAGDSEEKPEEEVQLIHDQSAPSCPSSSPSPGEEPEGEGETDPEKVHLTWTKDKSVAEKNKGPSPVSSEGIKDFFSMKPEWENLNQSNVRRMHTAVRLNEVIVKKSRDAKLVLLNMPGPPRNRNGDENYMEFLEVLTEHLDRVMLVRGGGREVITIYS

For `O=C(COc1ccccc1)NCc1ccc2c(c1)OCO2`, which B-score of Tl+ flux slope (higher = more flux/activation; lower = inhibition) is on record?
Its B-score of Tl+ flux slope (higher = more flux/activation; lower = inhibition) is -0.24.

How did the B-score of Tl+ flux slope (higher = more flux/activation; lower = inhibition) turn out when `O=[N+]([O-])/C=C1\CCCCCN1` was run?
Its B-score of Tl+ flux slope (higher = more flux/activation; lower = inhibition) is 0.62.

`O=C1c2cccc3c([N+](=O)[O-])ccc(c23)C(=O)N1CC1CCCO1` (centres undefined) was tested. Which B-score of Tl+ flux slope (higher = more flux/activation; lower = inhibition) did it give?
The B-score of Tl+ flux slope (higher = more flux/activation; lower = inhibition) was -3.38.

How did the B-score of Tl+ flux slope (higher = more flux/activation; lower = inhibition) turn out when `Cc1cc(C)cc(N(CC(=O)NCCSCc2ccco2)S(C)(=O)=O)c1` was run?
The B-score of Tl+ flux slope (higher = more flux/activation; lower = inhibition) was -0.0202.

With `O=C(Nc1ccccc1)/C(=C/c1ccc([N+](=O)[O-])cc1)NC(=O)c1ccccc1` as the compound, how does the B-score of Tl+ flux slope (higher = more flux/activation; lower = inhibition) read?
Its B-score of Tl+ flux slope (higher = more flux/activation; lower = inhibition) is 0.951.

With `CC(=O)Nc1ccc(S(=O)(=O)NC2(C(F)(F)F)C(=O)NC(C)=C2C#N)cc1` (centres undefined) as the compound, how does the B-score of Tl+ flux slope (higher = more flux/activation; lower = inhibition) read?
The B-score of Tl+ flux slope (higher = more flux/activation; lower = inhibition) was -0.983.

Which B-score of Tl+ flux slope (higher = more flux/activation; lower = inhibition) does the source give for `Cc1cc(C)nc(SCC(=O)N(C)C)n1` here?
Its B-score of Tl+ flux slope (higher = more flux/activation; lower = inhibition) is -0.609.

Which B-score of Tl+ flux slope (higher = more flux/activation; lower = inhibition) does the source give for `NS(=O)(=O)c1ccc(NS(=O)(=O)/C=C/c2ccccc2)cc1` here?
Its B-score of Tl+ flux slope (higher = more flux/activation; lower = inhibition) is 0.851.

Which B-score of Tl+ flux slope (higher = more flux/activation; lower = inhibition) does the source give for `CCOC(=O)C1=NN(c2ccc(Cl)cc2)/C(=C/C2=NCCc3cc(OC)c(OC)cc32)S1` here?
Its B-score of Tl+ flux slope (higher = more flux/activation; lower = inhibition) is 1.05.

How did the B-score of Tl+ flux slope (higher = more flux/activation; lower = inhibition) turn out when `CCOC(=O)CC1C(=O)NCCN1c1nc2c(C)cccn2c(=O)c1/C=C1\SC(=S)N(C(C)CC)C1=O` (centres undefined) was run?
The B-score of Tl+ flux slope (higher = more flux/activation; lower = inhibition) was “inactive”.

With `CC(C)CN(CC(C)C)CC(O)CN(c1ccccc1)S(=O)(=O)c1ccccc1[N+](=O)[O-]` (centres undefined) as the compound, how does the B-score of Tl+ flux slope (higher = more flux/activation; lower = inhibition) read?
The B-score of Tl+ flux slope (higher = more flux/activation; lower = inhibition) was -2.39.

For `Cc1cccc(N=Nc2c(C)[nH]n(-c3ccccc3)c2=O)c1`, which B-score of Tl+ flux slope (higher = more flux/activation; lower = inhibition) is on record?
Its B-score of Tl+ flux slope (higher = more flux/activation; lower = inhibition) is 0.0317.

Which B-score of Tl+ flux slope (higher = more flux/activation; lower = inhibition) does the source give for `Cc1ccc(NC(=S)NC(=O)c2ccc(-c3ccccc3)cc2)c(C)c1` here?
The B-score of Tl+ flux slope (higher = more flux/activation; lower = inhibition) was 1.26.

`O=C(CCl)Nc1cccc(CP(=O)(c2ccccc2)c2ccccc2)c1` was tested. Which B-score of Tl+ flux slope (higher = more flux/activation; lower = inhibition) did it give?
Its B-score of Tl+ flux slope (higher = more flux/activation; lower = inhibition) is -0.0445.

With `CCn1c(SCC(=O)c2ccc3ccccc3c2)nnc1-c1cccs1` as the compound, how does the B-score of Tl+ flux slope (higher = more flux/activation; lower = inhibition) read?
Its B-score of Tl+ flux slope (higher = more flux/activation; lower = inhibition) is -5.11 (active).

`CCOC(=O)c1c(NC(=S)Nc2ccccc2C)sc2c1CCC2` was tested. Which B-score of Tl+ flux slope (higher = more flux/activation; lower = inhibition) did it give?
Its B-score of Tl+ flux slope (higher = more flux/activation; lower = inhibition) is -0.787.

With `O=C(CN1CCN(C/C=C/c2ccccc2)CC1)Nc1ccc(F)cc1F` as the compound, how does the B-score of Tl+ flux slope (higher = more flux/activation; lower = inhibition) read?
The B-score of Tl+ flux slope (higher = more flux/activation; lower = inhibition) was 0.952.

Which B-score of Tl+ flux slope (higher = more flux/activation; lower = inhibition) does the source give for `Cn1c2ccccc2c2cc(/C=C(\NC(=O)c3ccccc3)C(=O)NCC(=O)O)ccc21` here?
Its B-score of Tl+ flux slope (higher = more flux/activation; lower = inhibition) is 0.

How did the B-score of Tl+ flux slope (higher = more flux/activation; lower = inhibition) turn out when `S=c1[nH]nc(-c2cccs2)n1/N=C/c1cccs1` was run?
The B-score of Tl+ flux slope (higher = more flux/activation; lower = inhibition) was 8.64.

How did the B-score of Tl+ flux slope (higher = more flux/activation; lower = inhibition) turn out when `Cc1cc(C(=O)NNC(=S)Nc2ccccc2C)cs1` was run?
Its B-score of Tl+ flux slope (higher = more flux/activation; lower = inhibition) is 4.58 (active).

With `O=C(NC(=S)N1CCc2ccccc21)c1ccco1` as the compound, how does the B-score of Tl+ flux slope (higher = more flux/activation; lower = inhibition) read?
The B-score of Tl+ flux slope (higher = more flux/activation; lower = inhibition) was 23.3 (active).

For `Cc1c(NC(=O)c2cccnc2)c(=O)n(-c2ccccc2)n1C`, which B-score of Tl+ flux slope (higher = more flux/activation; lower = inhibition) is on record?
The B-score of Tl+ flux slope (higher = more flux/activation; lower = inhibition) was 0.0888.

Which B-score of Tl+ flux slope (higher = more flux/activation; lower = inhibition) does the source give for `CN(C)c1ccc(/C=C2\NC(=S)N(Cc3ccccc3)C2=O)cc1` here?
The B-score of Tl+ flux slope (higher = more flux/activation; lower = inhibition) was 2.56.

How did the B-score of Tl+ flux slope (higher = more flux/activation; lower = inhibition) turn out when `CCOC(=O)c1c(NC(=S)NC)sc2c1CCCC2` was run?
Its B-score of Tl+ flux slope (higher = more flux/activation; lower = inhibition) is 118 (active).

With `COc1ccc(CNC(=O)CCn2cccc2)cc1` as the compound, how does the B-score of Tl+ flux slope (higher = more flux/activation; lower = inhibition) read?
The B-score of Tl+ flux slope (higher = more flux/activation; lower = inhibition) was 7.58 (active).

With `CCN(CC(=O)Nc1ccc(S(=O)(=O)N2CCCC2)cc1)CC(=O)Nc1cccc(OC)c1` as the compound, how does the B-score of Tl+ flux slope (higher = more flux/activation; lower = inhibition) read?
The B-score of Tl+ flux slope (higher = more flux/activation; lower = inhibition) was -0.0112.

`O=C(CSc1nnc2n1CCCN2)c1ccccc1` was tested. Which B-score of Tl+ flux slope (higher = more flux/activation; lower = inhibition) did it give?
The B-score of Tl+ flux slope (higher = more flux/activation; lower = inhibition) was -0.0921.

For `COC(=O)c1sccc1NC(=O)CC1C(=O)NCCN1C(=O)Nc1ccc(F)cc1F` (centres undefined), which B-score of Tl+ flux slope (higher = more flux/activation; lower = inhibition) is on record?
Its B-score of Tl+ flux slope (higher = more flux/activation; lower = inhibition) is -0.52.

For `COc1ccc(C(=O)N/N=C(\C)CC(=O)Nc2ccc(Cl)cn2)cc1`, which B-score of Tl+ flux slope (higher = more flux/activation; lower = inhibition) is on record?
Its B-score of Tl+ flux slope (higher = more flux/activation; lower = inhibition) is -0.466.
